Results filed as inconclusive are left out. A structure can be active in one record and inactive in another. The source made the active and inactive calls. Rule for the calls, unless noted: active = hit-call score of the fitted dose curve at least 0.9, where 1 is the maximum; inconclusive = response in the unintended direction; inactive = score below 0.9.
Experiments:
[1] = ATG_RORE_CIS: Attagene CIS-FACTORIAL HepG2 Assay for human RAR-related Orphan Receptor Element (RORE) (AID 2282959; active = hit-call score of the fitted dose curve at least 0.9, where 1 is the maximum; inactive = score below 0.9); details: HepG2 Attagene cis-factorial RORE reporter, mRNA; actives raise or lower the signal
Method in brief: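 Readout: fluorescent reporter mRNA by RT-PCR plus capillary electrophoresis, 24 h after dosing transfected HepG2 cells. Endogenous transcription factor activity on a cis promoter element is measured. Gain or loss of signal fitted against DMSO.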

[2] = ATG_TGFb_CIS: Attagene CIS-FACTORIAL HepG2 Assay for human Transforming Growth Factor (TGF) (AID 2282967; active = hit-call score of the fitted dose curve at least 0.9, where 1 is the maximum; inactive = score below 0.9); details: HepG2 Attagene CIS TGFb reporter, mRNA transcription; actives raise or lower the signal
Method in brief: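 Transcript-level reporter readout: HepG2 transfectants, 24 h exposure, RNA to cDNA, reporter-specific PCR, fluorescent primer extension, capillary sizing against ROX standards. Gain- or loss-of-signal relative to DMSO.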

[3] = biological target: Hepatocyte nuclear factor 4-alpha (Homo sapiens) (UniProt P41235); test: ATG_HNF4a_TRANS: Attagene TRANS-FACTORIAL HepG2 Assay for human Hepatocyte Nuclear Factor 4 alpha (HNF4a) (AID 2282982); details: HepG2 HNF4a transactivation reporter, mRNA readout
Method in brief: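 Using HepG2 liver cells transfected with GAL4-UAS reporter units, chemical-induced mRNA increases were assessed after 24 hours. Fluorescent RT-PCR fragments were separated by capillary electrophoresis and compared with DMSO negative controls.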

[4] = ATG_M_32_TRANS: Attagene TRANS-FACTORIAL HepG2 Assay for M32 Transcription Factor (Internal Marker) (AID 2282984); details: HepG2 Attagene TRANS M32 internal marker reporter;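 note: transcript level of a background control reporter unit measured by RT-PCR and capillary electrophoresis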
Method in brief: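 Fluorescence-detected mRNA induction, HepG2 liver cells, 24 h after dosing. Multiple GAL4-UAS reporter units introduced by transient transfection; background-control endpoint analysed for gain of signal against DMSO.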

[5] = biological target: Nuclear respiratory factor 1 (Homo sapiens) (UniProt Q16656); test: ATG_NRF1_CIS: Attagene CIS-FACTORIAL HepG2 Assay for human Nuclear Respiratory Factor 1 (NRF1) Orphan Gene (AID 2282987; active = hit-call score of the fitted dose curve at least 0.9, where 1 is the maximum; inactive = score below 0.9); details: HepG2 NRF1 cis-element reporter, Attagene multiplex; actives raise or lower the signal
Method in brief: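 Endogenous NRF1-driven reporter transcription measured in transiently transfected human HepG2 liver cells. Readout: reporter mRNA by RT-PCR and capillary electrophoresis with fluorescence detection, 24 h post-dosing. Gain or loss of signal fitted relative to DMSO baseline.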

[6] = biological target: Retinoic acid receptor RXR-alpha (Homo sapiens) (UniProt P19793); test: ATG_RXRa_TRANS: Attagene TRANS-FACTORIAL HepG2 Assay for human Retinoid X Receptor alpha (RXRa) (AID 2283012)
Method in brief: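 Read-out: fluorescent reporter-transcript fragments quantified by capillary electrophoresis after RT-PCR. Transiently transfected HepG2 cells carrying GAL4-UAS reporters and NR-GAL4 chimeras were exposed to chemical for 24 h; activity scored as increase over DMSO.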

[7] = biological target: human Retinoid X Receptor beta (RXRb), RXRB (gene 6257) (UniProt P28702); test: ATG_RXRb_TRANS: Attagene TRANS-FACTORIAL HepG2 Assay for human Retinoid X Receptor beta (RXRb) (AID 2283013)
Method in brief: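 Read-out: reporter mRNA induction via RT-PCR plus capillary electrophoresis fluorescence, analysed as signal increase relative to DMSO. Cells were human HepG2, transiently transfected with GAL4-UAS reporter constructs and chimeric receptor-Gal4 fusions, dosed for 24 h.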

[8] = biological target: human Thyroid Receptor alpha (THRa1), THRA (gene 7067) (UniProt P10827); test: ATG_THRa1_TRANS: Attagene TRANS-FACTORIAL HepG2 Assay for human Thyroid Receptor alpha (THRa1) (AID 2283014)
Method in brief: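 Measured here is mRNA from a GAL4-UAS reporter in transfected HepG2 cells carrying a Gal4-fused receptor, 24 h post-dose. DMSO served as negative control and baseline.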

[9] = TOX21_p53_BLA_p2_viability: Viability Assessment in the Tox21 HCT-116 p53 Agonism Beta-lactamase Assay, Phase 2 (AID 2283591);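 note: compound exposure lasted 16 h at 37 °C; actives lower the ATP signal meaning cytotoxicity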
Method in brief: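 HCT-116 p53-bla cells (4000/well) rested 5 h at 37C, then received compounds in DMSO (217-fold dilution) for 16 h at 37C, 5% CO2. After the CCF4 read, CellTiter-Glo was added; ATP luminescence was read after 30 min at room temperature.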

[10] = biological target: Cellular tumor antigen p53 (Homo sapiens) (UniProt P04637); test: TOX21_p53_BLA_p2_ratio: Tox21 HCT-116 p53 Agonism Beta-lactamase Assay, Ratio, Phase 2 (AID 2283592)
Method in brief: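 DMSO-normalized, positive-direction endpoint derived from the 460 nm/530 nm FRET ratio in HCT116 p53 beta-lactamase reporter cells exposed 16 h at 37C and loaded with CCF4-AM for 2 h.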

[11] = biological target: Cellular tumor antigen p53 (Homo sapiens) (UniProt P04637); test: TOX21_p53_BLA_p3_ratio: Tox21 HCT-116 p53 Agonism Beta-lactamase Assay, Ratio, Phase 3 (AID 2283596)
Method in brief: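 Cells were seeded at 4000/well, rested 5 h at 37C, then dosed with DMSO compound solutions (217-fold dilution) for 16 h. CCF4-AM substrate was loaded for 2 h at room temperature, and the 460/530 nm emission ratio was fitted for gain of signal versus DMSO.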

[12] = TOX21_p53_BLA_p5_viability: Viability Assessment in the Tox21 HCT-116 p53 Agonism Beta-lactamase Assay, Phase 5 (AID 2283600)
Method in brief: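 Here cell health was gauged by ATP levels in wells holding 4000 cells, each treated 16 h with DMSO-delivered compounds at 217-fold dilution; reduced luminescence marked toxicity.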

[13] = biological target: Cellular tumor antigen p53 (Homo sapiens) (UniProt P04637); test: TOX21_p53_BLA_p4_ratio: Tox21 HCT-116 p53 Agonism Beta-lactamase Assay, Ratio, Phase 4 (AID 2283601)
Method in brief: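 HCT116 cells carrying an inducible beta-lactamase reporter were plated at 4000 cells/well, rested 5 h, then exposed to compounds in DMSO (217-fold dilution) for 16 h at 37C. CCF4-AM substrate was loaded 2 h at room temperature; 460/530 nm emission ratio scored gain-of-signal versus DMSO.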

[14] = biological target: Hepatocyte nuclear factor 3-beta (Homo sapiens) (UniProt Q9Y261); test: ATG_FoxA2_CIS: Attagene CIS-FACTORIAL HepG2 Assay for human Forkhead box A2 (FOXA2) (AID 2282942; active = hit-call score of the fitted dose curve at least 0.9, where 1 is the maximum; inactive = score below 0.9); details: HepG2 cis-reporter transcription factor activity, 24 h; actives raise or lower the signal
Method in brief: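 Readout: fluorescent reporter transcripts resolved by capillary electrophoresis after RT-PCR. Transiently transfected HepG2, 24 h compound exposure, endogenous TF activity at cis promoter elements. Gain or loss of signal fitted relative to DMSO.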

[15] = biological target: Hepatocyte nuclear factor 6 (Homo sapiens) (UniProt Q9UBC0); test: ATG_HNF6_CIS: Attagene CIS-FACTORIAL HepG2 Assay for human Hepatocyte Nuclear Factor 6 (HNF6) (AID 2282952; active = hit-call score of the fitted dose curve at least 0.9, where 1 is the maximum; inactive = score below 0.9); details: HepG2 Attagene cis-factorial HNF6 reporter transcription; actives raise or lower the signal
Method in brief: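 Twenty-four-hour chemical treatment of reporter-transfected HepG2 cells precedes RNA isolation, DNase-treated reverse transcription and PCR of reporter sequences. Labelled fragments are sized by capillary electrophoresis and fitted bidirectionally versus DMSO.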

[16] = ATG_GAL4_TRANS: Attagene TRANS-FACTORIAL HepG2 Assay for GAL4 (Internal Marker) (AID 2282976); details: HepG2 Attagene TRANS GAL4 internal marker reporter
Method in brief: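 Liver HepG2 line bearing multiplexed GAL4-UAS reporter constructs; 24 h chemical treatment. Transcripts were quantified as fluorescent fragments on capillary electrophoresis after RT-PCR and HpaI cut, with activity fitted upward from DMSO.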

[17] = ATG_NF_kB_CIS: Attagene CIS-FACTORIAL HepG2 Assay for human Nuclear Factor Kappa B (NF-kB) (AID 2282991; active = hit-call score of the fitted dose curve at least 0.9, where 1 is the maximum; inactive = score below 0.9); details: HepG2 Attagene cis-factorial NF-kB reporter mRNA; actives raise or lower the signal
Method in brief: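 Read-out: reporter transcript levels quantified by RT-PCR plus capillary electrophoresis of 6-FAM-labelled, HpaI-cut fragments. Transfected HepG2 cells, 24 h compound exposure, endogenous NF-kB-driven cis element; gain or loss scored versus DMSO.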

[18] = TOX21_p53_BLA_p4_viability: Viability Assessment in the Tox21 HCT-116 p53 Agonism Beta-lactamase Assay, Phase 4 (AID 2283597);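 note: hits lower the luminescence signal meaning cytotoxicity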
Method in brief: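 In this multiplexed secondary endpoint, HCT116 cells (4000 per well, compound at 5 h, 16 h treatment) received CellTiter-Glo after the beta-lactamase read. Luminescence after 30 min RT reflects ATP, and falling signal marks cytotoxicity.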

[19] = biological target: Cellular tumor antigen p53 (Homo sapiens) (UniProt P04637); test: TOX21_p53_BLA_p5_ratio: Tox21 HCT-116 p53 Agonism Beta-lactamase Assay, Ratio, Phase 5 (AID 2283599)
Method in brief: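 HCT-116 cells carrying a p53-inducible beta-lactamase reporter were seeded at 4000 cells/well and dosed after 5 h with compound in DMSO (217-fold dilution). After 16 h at 37C, CCF4-AM substrate was added for 2 h, and the 460/530 nm emission ratio was scored as gain-of-signal versus DMSO.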

[20] = biological target: Nuclear receptor subfamily 4 group A member 2 (Homo sapiens) (UniProt P43354); test: ATG_NURR1_TRANS: Attagene TRANS-FACTORIAL HepG2 Assay for human Nuclear Receptor Related Protein 1 (NURR1) (AID 2282985); details: HepG2 Attagene TRANS reporter, mRNA readout
Method in brief: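 Chimeric NR-Gal4 proteins were expressed in human HepG2 cells bearing GAL4-UAS reporter units, and induced reporter mRNA was quantified 24 h post-dosing by RT-PCR and capillary electrophoresis.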

Measured: AC50

human Retinoid X Receptor beta (RXRb), RXRB (gene 6257), sequence (P28702 whole entry, looked up, the tested form may be a part): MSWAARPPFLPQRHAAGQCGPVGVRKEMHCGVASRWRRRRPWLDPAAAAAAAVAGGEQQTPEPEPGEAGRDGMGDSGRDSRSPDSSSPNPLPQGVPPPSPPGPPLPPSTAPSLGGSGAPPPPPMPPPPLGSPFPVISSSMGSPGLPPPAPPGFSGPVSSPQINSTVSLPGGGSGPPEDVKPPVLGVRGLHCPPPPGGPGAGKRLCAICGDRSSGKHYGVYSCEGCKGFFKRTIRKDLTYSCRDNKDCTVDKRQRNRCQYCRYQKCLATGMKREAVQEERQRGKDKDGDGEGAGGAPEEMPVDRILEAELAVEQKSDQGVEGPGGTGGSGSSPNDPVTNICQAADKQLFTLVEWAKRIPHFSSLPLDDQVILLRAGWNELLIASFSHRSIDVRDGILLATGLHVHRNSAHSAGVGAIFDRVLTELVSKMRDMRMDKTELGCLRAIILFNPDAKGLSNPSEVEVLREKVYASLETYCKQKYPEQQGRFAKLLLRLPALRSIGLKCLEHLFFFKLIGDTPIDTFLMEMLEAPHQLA
Hepatocyte nuclear factor 3-beta (Homo sapiens), sequence (Q9Y261 whole entry, looked up): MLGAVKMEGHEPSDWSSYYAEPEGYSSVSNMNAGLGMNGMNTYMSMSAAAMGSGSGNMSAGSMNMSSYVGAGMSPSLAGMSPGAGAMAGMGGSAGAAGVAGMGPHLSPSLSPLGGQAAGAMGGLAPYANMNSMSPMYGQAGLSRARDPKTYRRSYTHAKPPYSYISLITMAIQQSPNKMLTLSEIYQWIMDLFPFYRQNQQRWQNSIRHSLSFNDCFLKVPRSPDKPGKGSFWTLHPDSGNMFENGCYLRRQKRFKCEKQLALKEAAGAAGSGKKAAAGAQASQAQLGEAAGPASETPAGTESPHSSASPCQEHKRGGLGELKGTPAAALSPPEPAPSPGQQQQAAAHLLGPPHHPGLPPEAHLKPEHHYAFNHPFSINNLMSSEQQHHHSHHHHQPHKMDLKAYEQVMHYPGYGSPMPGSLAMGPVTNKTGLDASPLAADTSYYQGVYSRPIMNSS
Nuclear respiratory factor 1 (Homo sapiens), sequence (Q16656 whole entry, looked up): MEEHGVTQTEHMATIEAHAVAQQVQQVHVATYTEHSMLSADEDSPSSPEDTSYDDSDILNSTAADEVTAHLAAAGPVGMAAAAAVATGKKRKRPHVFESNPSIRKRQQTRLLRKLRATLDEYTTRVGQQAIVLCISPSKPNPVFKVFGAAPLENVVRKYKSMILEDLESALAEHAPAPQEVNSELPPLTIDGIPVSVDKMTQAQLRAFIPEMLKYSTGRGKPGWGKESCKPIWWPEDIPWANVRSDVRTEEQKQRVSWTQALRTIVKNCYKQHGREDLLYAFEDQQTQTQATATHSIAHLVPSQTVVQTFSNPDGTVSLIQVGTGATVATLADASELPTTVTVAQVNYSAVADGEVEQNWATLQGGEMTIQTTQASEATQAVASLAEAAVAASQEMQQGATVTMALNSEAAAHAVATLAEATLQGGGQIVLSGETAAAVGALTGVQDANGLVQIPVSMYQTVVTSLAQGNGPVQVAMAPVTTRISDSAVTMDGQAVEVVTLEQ
Cellular tumor antigen p53 (Homo sapiens), sequence (P04637 whole entry, looked up): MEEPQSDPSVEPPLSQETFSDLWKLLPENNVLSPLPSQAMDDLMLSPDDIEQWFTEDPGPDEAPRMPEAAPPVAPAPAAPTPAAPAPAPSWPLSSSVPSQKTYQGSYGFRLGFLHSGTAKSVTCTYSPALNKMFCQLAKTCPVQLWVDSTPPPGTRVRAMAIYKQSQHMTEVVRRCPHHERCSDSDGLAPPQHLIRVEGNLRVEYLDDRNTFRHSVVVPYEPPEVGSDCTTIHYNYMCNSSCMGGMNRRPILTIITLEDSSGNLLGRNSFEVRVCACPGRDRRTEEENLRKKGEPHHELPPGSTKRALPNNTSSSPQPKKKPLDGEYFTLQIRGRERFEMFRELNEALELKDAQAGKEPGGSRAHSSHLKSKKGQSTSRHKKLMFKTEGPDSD
Hepatocyte nuclear factor 4-alpha (Homo sapiens), sequence (P41235 whole entry, looked up, the tested form may be a part): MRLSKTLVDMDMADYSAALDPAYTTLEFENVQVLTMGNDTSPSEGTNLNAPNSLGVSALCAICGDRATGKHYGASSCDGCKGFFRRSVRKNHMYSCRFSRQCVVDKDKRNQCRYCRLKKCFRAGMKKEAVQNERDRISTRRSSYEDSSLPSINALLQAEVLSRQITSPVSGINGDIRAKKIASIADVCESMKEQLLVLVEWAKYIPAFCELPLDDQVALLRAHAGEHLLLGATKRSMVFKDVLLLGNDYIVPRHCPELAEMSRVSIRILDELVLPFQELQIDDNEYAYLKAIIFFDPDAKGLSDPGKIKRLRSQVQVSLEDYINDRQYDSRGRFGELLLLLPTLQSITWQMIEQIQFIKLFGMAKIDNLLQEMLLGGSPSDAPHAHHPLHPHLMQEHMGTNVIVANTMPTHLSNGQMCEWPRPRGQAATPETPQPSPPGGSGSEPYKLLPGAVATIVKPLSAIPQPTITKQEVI
Hepatocyte nuclear factor 6 (Homo sapiens), sequence (Q9UBC0 whole entry, looked up, the tested form may be a part): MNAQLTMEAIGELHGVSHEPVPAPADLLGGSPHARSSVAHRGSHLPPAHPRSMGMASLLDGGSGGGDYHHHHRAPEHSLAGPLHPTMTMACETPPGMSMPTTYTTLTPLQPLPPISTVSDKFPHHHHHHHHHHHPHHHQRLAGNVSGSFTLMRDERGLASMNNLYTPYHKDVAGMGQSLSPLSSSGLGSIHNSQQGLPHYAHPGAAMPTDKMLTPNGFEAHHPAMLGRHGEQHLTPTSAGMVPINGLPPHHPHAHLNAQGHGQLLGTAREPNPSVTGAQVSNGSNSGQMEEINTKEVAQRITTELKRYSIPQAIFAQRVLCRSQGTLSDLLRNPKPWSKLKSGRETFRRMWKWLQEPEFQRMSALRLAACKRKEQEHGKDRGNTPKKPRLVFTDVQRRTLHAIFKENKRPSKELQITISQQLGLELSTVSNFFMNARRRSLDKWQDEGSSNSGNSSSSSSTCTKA
Nuclear receptor subfamily 4 group A member 2 (Homo sapiens), sequence (P43354 whole entry, looked up, the tested form may be a part): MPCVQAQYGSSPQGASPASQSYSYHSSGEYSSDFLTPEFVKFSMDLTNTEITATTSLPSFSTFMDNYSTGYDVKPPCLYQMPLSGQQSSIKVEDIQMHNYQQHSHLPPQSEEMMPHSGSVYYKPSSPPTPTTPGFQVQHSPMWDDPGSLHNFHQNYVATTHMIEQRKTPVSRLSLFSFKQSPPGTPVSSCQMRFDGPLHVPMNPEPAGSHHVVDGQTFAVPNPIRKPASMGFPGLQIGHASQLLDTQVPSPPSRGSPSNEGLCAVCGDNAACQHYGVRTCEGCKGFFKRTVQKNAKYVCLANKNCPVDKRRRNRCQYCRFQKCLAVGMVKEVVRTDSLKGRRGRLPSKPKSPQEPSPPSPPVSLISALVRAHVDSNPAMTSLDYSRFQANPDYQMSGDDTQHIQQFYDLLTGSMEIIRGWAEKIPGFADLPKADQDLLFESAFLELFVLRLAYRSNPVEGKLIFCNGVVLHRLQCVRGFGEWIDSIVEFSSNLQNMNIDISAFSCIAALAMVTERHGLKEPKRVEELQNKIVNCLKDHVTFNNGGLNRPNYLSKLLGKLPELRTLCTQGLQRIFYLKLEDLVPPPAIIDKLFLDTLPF
human Thyroid Receptor alpha (THRa1), THRA (gene 7067), sequence (P10827 whole entry, looked up, the tested form may be a part): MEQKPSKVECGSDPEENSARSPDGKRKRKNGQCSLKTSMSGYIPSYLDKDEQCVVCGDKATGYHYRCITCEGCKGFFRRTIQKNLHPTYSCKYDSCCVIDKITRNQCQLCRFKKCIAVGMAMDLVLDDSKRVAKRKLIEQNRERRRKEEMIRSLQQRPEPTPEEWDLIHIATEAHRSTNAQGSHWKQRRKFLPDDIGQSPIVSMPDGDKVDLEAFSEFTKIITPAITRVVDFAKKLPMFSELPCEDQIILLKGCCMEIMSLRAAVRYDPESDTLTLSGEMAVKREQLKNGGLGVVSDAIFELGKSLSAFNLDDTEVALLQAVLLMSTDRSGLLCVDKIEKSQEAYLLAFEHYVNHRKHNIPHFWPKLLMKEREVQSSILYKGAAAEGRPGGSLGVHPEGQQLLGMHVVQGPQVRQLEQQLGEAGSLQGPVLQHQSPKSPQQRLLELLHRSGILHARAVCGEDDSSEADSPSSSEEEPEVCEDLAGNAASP
Retinoic acid receptor RXR-alpha (Homo sapiens), sequence (P19793 whole entry, looked up, the tested form may be a part): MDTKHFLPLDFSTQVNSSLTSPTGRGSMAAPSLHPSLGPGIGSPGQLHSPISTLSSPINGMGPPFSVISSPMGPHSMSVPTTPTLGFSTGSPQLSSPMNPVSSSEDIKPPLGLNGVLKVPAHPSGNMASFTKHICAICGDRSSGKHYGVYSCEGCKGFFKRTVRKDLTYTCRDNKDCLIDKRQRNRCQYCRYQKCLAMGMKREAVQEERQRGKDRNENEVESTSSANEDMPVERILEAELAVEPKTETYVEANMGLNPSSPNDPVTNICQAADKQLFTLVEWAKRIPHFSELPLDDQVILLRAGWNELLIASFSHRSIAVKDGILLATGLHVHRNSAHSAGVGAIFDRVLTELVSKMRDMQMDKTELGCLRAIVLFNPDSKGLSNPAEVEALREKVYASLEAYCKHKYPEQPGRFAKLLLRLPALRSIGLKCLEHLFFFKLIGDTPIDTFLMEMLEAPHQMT

CC(C)(Oc1ccc(Cl)cc1)C(=O)O
not listed: [14] | [15] | [16] | [17] | [18] | [19] | [20]
inactive: all other assays above

COC(OC)C(C)c1ccccc1 (stereo unspecified)
not listed: [2] | [20]
inactive: all other assays above

CC(O)(P(=O)(O)O)P(=O)(O)O
inactive: [14] | [15] | [16] | [5] | [6] | [7] | [8]

Brc1ccc(Oc2ccc(Br)cc2)cc1
active: [2] 100 µM
not listed: [3] | [5] | [16] | [17]
inactive: all other assays above

CC(C)n1c(/C=C/[C@@H](O)C[C@@H](O)CC(=O)O)c(-c2ccc(F)cc2)c2ccccc21
inactive: [14] | [16] | [4] | [6] | [7] | [9] | [10] | [18] | [19] | [12] | [13]
active: [1] 55.3 µM | [18] 43.3 µM

O=C(Oc1ccccc1)c1ccccc1
inactive: [14] | [15] | [1] | [3] | [5] | [17] | [7] | [8]

CN1CCCC1
not listed: [7] | [11] | [12] | [18]
inactive: all other assays above

CN(C)CCCN1c2ccccc2CCc2ccc(Cl)cc21
active: [7] 5.79 µM | [9] 79 µM | [18] 73.9 µM | [19] 86.8 µM | [12] 77.1 µM
inactive: [14] | [15] | [1] | [16] | [3] | [20] | [17] | [6] | [8] | [10] | [11] | [18] | [19] | [12] | [13]

CO[Si](CCCNCCN)(OC)OC
inactive: [14] | [15] | [1] | [3] | [4] | [20] | [8]

CC=CC(=O)O
inactive: [14] | [2] | [16] | [3] | [4] | [17] | [6] | [8]

— PubChem BioAssay (EPA / NIEHS)
